The entries come from a sample that favours hits as a whole.
Pf Dd2 growth: blocks in vitro growth of P. falciparum Dd2. P. falciparum Dd2 growth, SYBR Green, 72 h. Potency, µM (doses to about 28.9 µM), actives largely listed as inhibitors. hit rate 4.3% among 120,000. AID 1347417; active = well fitted inhibition curve with a large enough effect; also: nearly all actives have a fitted effect of over 65% in size
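Infected erythrocytes (Dd2, 0.3% parasitemia, 2.5% hematocrit final) are added to compound in RPMI-1640/Albumax II medium, grown 72 h at 37C in low oxygen, then lysed with saponin/Triton-X containing SYBR Green and read by fluorescence.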
A number is an active result; n = inactive; [ ] = another dose, or the depositor's remark.

SMILES	Pf Dd2 growth
Cc1ccc(C)c(S(=O)(=O)N2CCCC(Cn3c(C)nc4cccnc43)C2)c1 (stereo not drawn)	n
FC(F)(F)c1cccc(-c2cc(-c3ccncc3)c3cncn3c2)c1	n
O=C(NCCc1ccccc1)c1ccc(CSc2nc3ccncc3n2Cc2ccccc2F)cc1	7.1µM
COc1ccc(CC(=O)N2CC[C@H]3CC(=O)N(CCN4CCNC4=O)CC[C@H]3C2)cc1	n
Cc1cc(C)c2c(=O)cc(C(=O)Nc3sc4c(c3C(=O)NCc3ccco3)CCCC4)oc2c1	n
CC(C)CN1C(=O)c2cccn2CC1C(=O)NCC1CCN(Cc2ccc(F)cc2)CC1 (stereo not drawn)	n
Cc1ccc(-c2onc(C)c2C)cc1S(=O)(=O)NC1CCCCC1	n
COc1cccc(C(=O)NCC2CCCN(C/C(C)=C/c3ccccc3)C2)c1OC (stereo not drawn)	n
CNC(c1ccccc1)c1nc(-c2cccnn2)no1 (stereo not drawn)	n
CC(C)CCN1C[C@@H]2C(=O)N(CCc3ccccc3)C(=O)[C@@H]2C1	8.9µM
COCCNC(=O)CN1CCCc2nc(C3CC3)ncc2C1=O	n
CCN(CC)Cc1cnc2c(C(=O)Nc3ccc(Cl)cc3C)cnn2c1	n
CC(C)c1ccc(CN2CCC3(CC2)OC(=O)N(Cc2ncccn2)C3(C)c2ccccc2)cc1 (stereo not drawn)	n
c1ccc(OCCC2CCNC2)cc1 (stereo not drawn)	n
C[C@H]1[C@@H]2[C@H]3OC(=O)[C@@H](C)[C@@H]3CC[C@@]2(C)CC[C@@H]1NC(=O)Nc1cccc(F)c1	n
O=C(Nc1ccc(-c2nnc3n2CCCC3)cc1)c1ccc[nH]c1=O	n
O=C(C1CCN(c2nc(-c3ccccc3)nc3c2CCC3)CC1)N1CCNCC1	13µM
CCOC(=O)N1CCN(Cc2nc3cc(NC(=O)c4ccccc4OC)ccc3n2C(C)C)CC1	n
Cc1nc2n(c1C(=O)N(C)c1ccccc1)CCC(Nc1ccc(F)cc1)C2 (stereo not drawn)	n
CCCCCC(=O)Nc1nc2c(s1)C[C@@H]1[C@](C)(CO)[C@H](O)CC[C@@]1(C)[C@@H]2CC(=O)NC1CCCC1	11.2µM
C[S+](=O)([O-])N1CCn2cc(C(=O)N3CCOCC3)nc2C1	n
CCc1cc(=O)n(CC(=O)Nc2cc(C)ccc2OC)c(-c2ccccc2)n1	n
COc1ccc(CC(=O)NCCc2csc(-c3cccc(C)c3)n2)cc1	13µM
CCCCc1ccc(C(=O)Nc2ccc3nc(N4CCN(CC)CC4)cc(C)c3c2)cc1	4.5µM
Cc1nn2c(c1-c1ccccc1C(C)C)N(Cc1ccc(C(=O)O)cc1)CCC2	n
SMILES	Pf Dd2 growth
Cc1ccccc1OCCCCn1c(C2CC(=O)N(c3ccccc3Cl)C2)nc2ccccc21 (stereo not drawn)	n
CN1C(=O)c2[nH]nc(-c3ccc(F)cc3)c2C1c1cccc(O)c1 (stereo not drawn)	n
COCc1cc(CC2(NC(C)C)COC2)no1	n
COc1ccccc1/C=C/CN1CCCC(CNC(=O)COc2ccccc2OC)C1 (stereo not drawn)	7.9µM
CN1Cc2nc(-c3cnn(Cc4ccccc4)c3)ccc2OCC1=O	n
CC(NC(=O)c1cccc(Nc2nc3ccccc3n3nnnc23)c1)c1ccccc1 (stereo not drawn)	n
CC(=O)Nc1cccc(C(=O)N2CCC(n3cc(-c4nc(C)no4)nn3)CC2)c1	n
COc1cccc(Nc2ccc3c(n2)C(C)(C(=O)NCc2ccco2)CN(C)C3)c1 (stereo not drawn)	n
Cc1ccccc1S(=O)(=O)N1CCC(n2cnnc2C2CC2)CC1	n
Cc1ncoc1C(=O)NCC(=O)N1CCCCCNC(=O)CC1c1ccccc1 (stereo not drawn)	n
FC(F)(F)c1ccc(CN2CCCC3(CC(Cc4ccccc4)=NO3)C2)cc1 (stereo not drawn)	n
O=C(CN1CC2CC(C1)[C@H]1CCCC(=O)N1C2)NCCN1CCCCC1 (stereo partly drawn)	n
CC(C)c1noc(-c2cn(C3CCN(C(=O)c4cccc(C(F)(F)F)c4)C3)nn2)n1 (stereo not drawn)	10µM
CCCC(=O)N1Cc2ccccc2CC2(CCCN(CCC)C2)C1 (stereo not drawn)	8.9µM
CNC(=O)[C@@H]1C[C@H](Oc2ccccc2)CN1C(=O)C1(C)CCCCC1	n
CC(C)c1nc(-c2ccc(OC3CCNC3)cc2)no1 (stereo not drawn)	n[5.79 µM]
CC1(C(=O)O)CCN(C(=O)c2ccc(F)cc2)CC1	n
CCn1cc(S(=O)(=O)c2cccc(C)c2)c(=O)c2cc(F)c(N3CCN(c4ccccc4)CC3)cc21	n
CCn1cc(C(=O)NCc2ccccc2Cl)c(=O)c2cc(S(=O)(=O)N3CCCCC3)ccc21	n
COc1ccc(-n2nc(C3CCCN(CCC(C)C)C3)[nH]c2=O)cc1 (stereo not drawn)	n
CC[C@@H]1[C@@H](NC(=O)CCCn2nnc(-c3ccc(F)cc3)n2)[C@@H]2CCO[C@H]12	n

Compound activity from PubChem.
